The list is not random: actives were taken first. Their share in the collection is about 6.5%.
Spn DPM-DC inh: S. pneumoniae DPM-DC inhibitors, primary screen, biochemical, PK/LDH-coupled NADH fluorescence; diphosphomevalonate decarboxylase (Streptococcus pneumoniae D39); purified DPM-DC; calls only at 10 µM; actives 0.49% (n = 65,000); AID 556, 2006;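 active = the 320 compounds with the highest percent inhibition in the single-dose primary screen, excluding strongly autofluorescent ones, cut at about 32% in these data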;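 also: kinetic rate of NADH fluorescence loss reporting ADP formed by the decarboxylase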
Autofluor 339: intrinsic fluorescence of library compounds, ex339/em460 – biochemical, MLSMR library, data from DPM-DC assay, artefact control, profiling panel; fluorescence fold increase at 10 µM; compound autofluorescence, ex339/em460 nm, NADH buffer; hits give high values; 1 = no-compound wells, NADH background; actives 5.5% (n = 65,000);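 active = at 10 µM, mean starting fluorescence two-fold or more over control wells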;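 also: signal is the first read of a kinetic run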
NADH enzymes: inhibitors of PK/LDH coupling enzymes, profiling panel, artefact control, biochemical, MLSMR library | IC50, µM (top dose mostly 10 µM) | actives 0.02% (n = 65,000) | coupled PK/LDH NADH assays, four targets;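 active = single-dose screening hits from any of four coupled enzyme assays that gave an IC50 when retested across doses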;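 also: the DPM-DC format reads NADH fluorescence rather than 340 nm absorbance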
Spn MK inh: S. pneumoniae MK inhibitors, primary screen, biochemical, PK/LDH-coupled NADH absorbance; mevalonate kinase [Streptococcus pneumoniae D39]; purified MK, PK/LDH-coupled NADH absorbance 340 nm; inhibition, % at 10 µM; actives 0.48% (n = 65,000); AID 555, 2006;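 active = ranked among the strongest by inhibition in the single 10 µM screen, a fixed top-ranked set picked for dose follow-up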
PMK inhibit: S. pneumoniae PMK inhibitors, primary screen, biochemical, mevalonate pathway, pilot trial included. phosphomevalonate kinase (Streptococcus pneumoniae D39). purified PMK, PK/LDH-coupled NADH absorbance 340 nm. inhibition, % at 10 µM. actives 0.49% (n = 65,000);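 active = top-ranked compounds by inhibition in the single 10 µM screen, taking a fixed number of the strongest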
A340 absorber: compound light absorbance at 340 nm, profiling panel, artefact control, biochemical, MLSMR library, data from PS, PMK, MK assays. compound absorbance at 340 nm, fold over control. fold change at 10 µM. 65,000 tested, under 10 active. AID 708, 2007;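 active = at 10 µM dose, initial 340 nm absorbance at least 2 fold that of control wells; inactive = change under 2 fold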;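 also: initial absorbance extrapolated from kinetic A340 decline of NADH oxidation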
Each line names hits and unclear results; the compound was inactive in the other large screens.

CCCCc1cc2c(c(NC(C)=O)n1)c(=O)oc1ccccc12	none
CCCC1=C(C(=O)OCC)C(c2ccc(N(C)C)cc2)n2ncnc2N1 (stereo not given)	none
N#Cc1cnn(-c2ccccc2)c1N	none
COc1ccccc1N1CCN(C2CCN(C(=O)c3cccs3)CC2)CC1	Spn MK inh 56
COC(=O)c1cc(S(=O)(=O)N2CCOCC2)ccc1Sc1ccccc1N	none
CN(CCc1ccccn1)Cc1ccc(Cl)cc1Cl	Spn MK inh 44
CC1CCN(Cc2c(C#N)c3ccccc3n2C)CC1	none
Cc1nn(-c2ccccc2)c2sc(C(=O)N3CCOCC3)cc12	none
Cc1nc(SC2C=CS(=O)(=O)C2)n[nH]1 (stereo not given)	PMK inhibit 11.0
CC(=O)COc1ccc2c3c(c(=O)oc2c1)CCCC3	Autofluor 339 3.9 (not shown: Spn DPM-DC inh)
COc1nc(-c2ccc(C)cc2)ccc1-c1noc(-c2ccco2)n1	Autofluor 339 2.4
CC1CC(C)CN(c2oc(-c3ccccc3Cl)nc2C#N)C1 (stereo not given)	Autofluor 339 3.22 (not shown: Spn DPM-DC inh)
O=C1CC(c2cccnc2)c2cc3c(cc2N1)OCO3 (stereo not given)	Spn DPM-DC inh active
Cc1cc(C)c(Cn2c(=O)n(CCCC(=O)NCc3ccco3)c(=O)c3ccccc32)c(C)c1	none
COC(=O)c1ccccc1NC(=O)c1cc2ncc(Br)cn2n1	Autofluor 339 2.08
Cc1nnc(SCC(=O)Nc2nccs2)[nH]c1=O	none
Cc1ccc(NC(=O)CSc2nnc(Cn3c(=O)sc4ccccc43)n2C)cc1Cl	PMK inhibit 29
CCOC(=O)N1CCN(C(=O)Nc2ccc3nc(C)sc3c2)CC1	none
Cc1ccc(-c2nc3cc(NC(=O)C(C)C)ccc3o2)cc1C	Autofluor 339 3 (not shown: Spn DPM-DC inh)
COc1ccc(C(=O)c2oc3ccccc3c2N)cc1	none
O=C(O)CCC(=O)Nc1ccc(Br)cn1	none
COc1ccc2[nH]c(=O)c(CN(CCN(C)C)C(=O)NCc3ccccc3)cc2c1	Autofluor 339 3.8
CC(Oc1ccc(Cl)cc1Cl)C(=O)Nc1ncccn1 (stereo not given)	none
CC(C)C(=O)Nc1cccc(-c2nc3ccccc3o2)c1	none
COc1cc(NC(=O)c2cc(CC(C)C)on2)c(OC)cc1Cl	Spn MK inh 57
CCOC(=O)c1cnc(-n2nc(C)cc2C)nc1NC1CCCCC1	Autofluor 339 2
COc1ccc(OC)c(-c2cc(C(=O)Nc3c(C)nn(Cc4ccc(Cl)cc4)c3C)no2)c1	none
COc1cc2cc(CN(Cc3cccnc3)C(=O)NCc3ccccc3)c(=O)[nH]c2cc1OC	Autofluor 339 4.8 (not shown: Spn DPM-DC inh)
CCn1cc(C(=O)NC2CCCCC2C)c(=O)c2ccc(C)nc21 (stereo not given)	none
CCC(Oc1ccccc1)C(=O)N1CC(C)CC(C)C1 (stereo not given)	none
O=C1CCCc2nc(N3CCc4ccccc43)ncc21	none
CCc1nc(Nc2ccncc2)c2oc3ccccc3c2n1	Autofluor 339 2
COc1ccc(-c2cc(C(=O)Nc3cnn(Cc4ccccc4C)c3)no2)cc1OC	Autofluor 339 2.4
Cc1cc(NC(=O)c2cc3nc(C4CC4)cc(C(F)(F)F)n3n2)no1	none
O=C1CCn2nc(-c3ccc(Cl)cc3)cc2N1	none
COc1cc2cc(CN(CCCO)S(=O)(=O)c3ccccc3Cl)c(=O)[nH]c2cc1OC	Autofluor 339 3.46, PMK inhibit 25.0 (not shown: Spn DPM-DC inh)
O=C1NC(=O)C(CC(=O)N(c2ccccc2)C2(C(=O)NC3CCCC3)CCCCC2)N1 (stereo not given)	Spn DPM-DC inh active
Nc1c(S(=O)(=O)c2cccs2)c2nc3ccccc3nc2n1/N=C/c1cccc(O)c1	Autofluor 339 3.96 (not shown: Spn DPM-DC inh)
COc1ccc(OC)c(C2C3CN(C(C)C)CC=C3C(C#N)=C(N)C2(C#N)C#N)c1 (stereo not given)	none
O=C(Nc1ccccn1)C(NS(=O)(=O)c1cccc2nsnc12)c1ccccc1 (stereo not given)	none
CCc1cc(=O)oc2c(CN3CCCC3)c(O)c(Cl)cc12	Autofluor 339 2.3 (not shown: Spn DPM-DC inh)
COC(=O)C1(C)Nc2ccccc2C(=O)N1c1ccccc1OC (stereo not given)	Autofluor 339 2.09 (not shown: Spn DPM-DC inh)
Cc1ccc(-c2[nH]n3c(=O)c4c(nc3c2C)CCCC4)cc1	Autofluor 339 2.4
COc1ccccc1NC(=O)c1ccccc1NS(=O)(=O)N1CCCC1	none
N#Cc1ccccc1CSc1nc(N2CCCCC2)nc(N2CCCCC2)n1	none
CC1CC(C)CN(S(=O)(=O)c2ccc(C(=O)Nc3nnc(-c4cccs4)o3)cc2)C1 (stereo not given)	Autofluor 339 3.75 (not shown: Spn DPM-DC inh)
COc1ccc(OC)c(-c2cc(C(=O)Nc3cccc(Cl)c3)no2)c1	Autofluor 339 4.3 (not shown: Spn DPM-DC inh)
Cc1cc(OCC(=O)N2CCOCC2)cc2oc(=O)c3ccccc3c12	Autofluor 339 2.9 (not shown: Spn DPM-DC inh)
N=c1n(CCN2CCOCC2)c2ccccc2n1CC(=O)c1ccc(Cl)c(Cl)c1	PMK inhibit 26
Cc1cc2nc(NC3=NCN(Cc4cccnc4)CN3)nc(C)c2cc1C	none
CC(Oc1ccc(Cl)cc1Cl)C(=O)Nc1ccc2oc(-c3ccncc3)nc2c1 (stereo not given)	Autofluor 339 3.8 (not shown: Spn DPM-DC inh)
Cc1ccc2c(c1)c1c3n2CCN(C(=O)Cn2c(-c4ccccc4)noc2=O)C3CCC1 (stereo not given)	Autofluor 339 3.2
COc1ccc(N2CCN(c3ccc(NC(=O)c4ccc5c(c4)OCO5)cc3C#N)CC2)cc1	none
CCOC(=O)C1=C(CS(=O)(=O)c2ccc(F)c(C)c2)NC(=O)NC1c1ccc(O)c(O)c1 (stereo not given)	none
COc1ccc(-c2oc3ncn(CCN4CCOCC4)c(=N)c3c2-c2ccc(OC)cc2)cc1	none
CC(=O)N(Cc1cccnc1)Cc1cc2ccc(C)cc2[nH]c1=O	none
N#CC1=C(N)N(c2ccccc2)C(c2ccco2)C1(C#N)C#N (stereo not given)	Autofluor 339 2.2 (not shown: Spn DPM-DC inh)
Cc1oc2c(C)c3oc(=O)c4c(c3cc2c1C)CCC4	none
CCOC(=O)c1c(SC)nc(SC)c2c1CCC2	none
Cc1noc(C)c1COc1ccc(C(=O)NCc2ccccn2)cc1	none
CCCN(Cc1cc2cc(OC)ccc2[nH]c1=O)C(=O)c1ccncc1	none
N#CCCn1c2ccccc2c2nc3ccccc3nc21	none
O=C(O)c1[nH]c2ccccc2c1NS(=O)(=O)Cc1ccccc1	Autofluor 339 2.41
Cc1ccc(-n2c(Cc3cccn3C)nnc2SCC(=O)NCc2ccc3c(c2)OCO3)cc1	none
O=C(COc1ccc2c(c1)C(=O)CC1(CCCCC1)O2)NCc1ccccn1	Autofluor 339 5.08 (not shown: Spn DPM-DC inh)

Screens (PubChem)
